Activity calls are given as the source filed them.

The source of these data is PubChem BioAssay.

Experiment [1] can be described thus: small molecules captured by biotinylated probe aFSTL3 – biochemical, small-molecule microarray, fluorescence 635/667, stem cell growth factor project, primary screen (AID 1064).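 Further: measures binding of the biotinylated anti-FSTL3 antibody to printed compounds.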 The conditions noted are these: higher = more signal.
Experiment [2] is described as follows: binders from COS7 lysate, DM2A8 probe, primary screen, torsin A project, cell lysate, small-molecule microarray, fluorescence 635/667 (AID 1065). The conditions noted are these: higher = more signal, COS7 lysate expressing mutant human TOR1A.
Experiment [3] in a line: small molecules captured by biotinylated probe aFGF2 – biochemical, small-molecule microarray, fluorescence 635/667, stem cell growth factor project, primary screen (AID 1067).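 Further: measures binding of biotinylated aFGF2 protein to printed compounds on slides; z-score merges feature fluorescence and signal-to-noise across triplicate slides.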 The settings on record: higher = more signal.
Experiment [4] can be described thus: small molecules captured by biotinylated probe aFGF10 – biochemical, small-molecule microarray, fluorescence 635/667, stem cell growth factor project, primary screen (AID 1071).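 Further: score merges 667 nm spot intensity and signal to noise from triplicate slides.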 The conditions noted are these: higher = more signal.
The target in experiment [5] is Neurogenic locus notch homolog protein 2 (Homo sapiens) (UniProt Q04721). Put plainly: small molecules binding Notch2 protein – biochemical, small-molecule microarray, 635 nm fluorescence, stem cell growth factors, primary screen (AID 1073). The conditions noted are these: higher = more signal.
The target in experiment [6] is Pro-neuregulin-1, membrane-bound isoform (Homo sapiens) (UniProt Q02297). The experiment can be described thus: small molecules binding neuregulin-1 protein – biochemical, small-molecule microarray, fluorescence 635/667, psychiatric disease protein project, primary screen (AID 1075).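 Further: score combines 667 nm spot fluorescence with signal to noise.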 The settings on record: NRG1 binding, 635 nm fluorescence, higher = more signal.
Experiment [7] deals with Neuregulin-1 EGF-like domain. The experiment can be described thus: small molecules binding NRG1 EGF domain – biochemical, small-molecule microarray, 635 nm fluorescence, primary screen (AID 1081).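 Further: binding of the protein to compounds printed on small-molecule microarray slides.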 The conditions noted are these: higher = more signal.
Experiment [8] is described as follows: FRG1 expression reporter modulators in myotubes – cell-based, C2C12 myotubes, firefly/Renilla luciferase, luminescence, FRG1 inhibition for FSHD, primary screen (AID 1084). The conditions noted are these: FRG1 promoter luciferase, higher = more signal, called active from +8 up or from −8 down.
Experiment [9] in a line: small molecules captured by biotinylated probe aFST – biochemical, small-molecule microarray, fluorescence 635/667, stem cell growth factor project, primary screen (AID 1086).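 Further: score merges 667 nm fluorescence with signal-to-noise of each printed compound spot.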 The conditions noted are these: higher = more signal.
A short description of experiment [10]: binders of probe aHhip on microarray, primary screen, stem cell growth factor project, biochemical, small-molecule microarray, fluorescence 635/667 (AID 1087).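 Further: score merges spot fluorescence at 667nm with spot signal to noise ratio.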 The settings on record: higher = more signal.
In experiment [11] the test system is PRMT1 (protein arginine N-methyltransferase 1). The experiment can be described thus: small molecules binding arginine methyltransferase PRMT1 – biochemical, small-molecule microarray, 635 nm fluorescence, primary screen (AID 1088).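 Further: binding of Prmt1 protein to compounds spotted on small-molecule microarray slides.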 The settings on record: higher = more signal.
The nature of experiment [12]: growth effects on S. cerevisiae YJM789 – YJM789 clinical isolate, OD600, 24 h, basal, primary screen (AID 1089).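 Further: growth of clinical yeast isolate S. cerevisiae YJM 789 seeded 1000 cells per well; test concentration not given here.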 The conditions noted are these: higher = more signal, called active from +8 up or from −8 down.
Experiment [13] is described as follows: S. pombe growth modifiers, basal conditions – strain 972, OD600, 24 h, no modulator, primary screen (AID 1090).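 Further: basal condition with compound alone and no growth modifier present; test concentration not given here.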 The conditions noted are these: S. pombe 972 growth, higher = more signal, called active from +8 up or from −8 down.
Experiment [14] in a line: budding yeast growth modifiers under rapamycin – strain BY4716, OD600, 96 h, primary screen (AID 1091). Further: test concentration not given here. The settings on record: S. cerevisiae BY4716 + rapamycin, higher = more signal, called active from +8 up or from −8 down.
Experiment [15] deals with Torsin-1A-interacting protein 2 (Homo sapiens) (UniProt Q8NFQ8). Put plainly: small molecules binding lysate-expressed LULL1 – cell lysate, human LULL1 lysate, 635/667 nm fluorescence, primary screen (AID 1092).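 Further: score merges per-feature 667 nm fluorescence with signal-to-noise.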 The settings on record: small-molecule microarray, hLULL1 lysate binding, 635 nm fluorescence; higher = more signal.
Experiment [16] in a line: optical density change of DRC41 E. coli – strain DRC41, OD650, 24 h, E. coli filamentation project, primary screen (AID 1093).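 Further: MC1000 strain lacking acrAB efflux and sulA so SOS filamentation is blocked; test concentration not given here.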 The settings on record: E. coli DRC41 growth, higher = more signal, called active from +8 up or from −8 down.
Experiment [17] in a line: probe aLefty2 binding to arrayed compounds – biochemical, biotinylated probe, 635/667 nm fluorescence, primary screen (AID 1094).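 Further: score merges spot fluorescence near 667 nm with spot signal-to-noise ratio.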 The settings on record: small-molecule microarray, higher = more signal.
Experiment [18] has as its system Noggin (protein binding on small-molecule microarray). Put plainly: small molecules binding Noggin protein – biochemical, 635/667 nm fluorescence, primary screen (AID 1095).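 Further: score merges 667 nm feature fluorescence with signal to noise over triplicate slides.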 The settings on record: 635 nm fluorescence, higher = more signal.
Experiment [19] concerns the target Neurogenic locus notch homolog protein 3 (Homo sapiens) (UniProt Q9UM47). Put plainly: small molecules binding NOTCH3 protein – biochemical, 635/667 nm fluorescence, primary screen (AID 1096). The settings on record: small-molecule microarray, 635 nm fluorescence, higher = more signal.
Experiment [20] is described as follows: probe aEGFR binding to arrayed compounds – biochemical, biotinylated probe, 635/667 nm fluorescence, primary screen (AID 1097).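 Further: probe is a biotinylated anti-EGFR antibody binding compounds printed on slides; score combines fluorescence near 667 nm and signal to noise of each spot.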 The settings on record: small-molecule microarray, higher = more signal.

Sequence of Neurogenic locus notch homolog protein 3 (Homo sapiens) (Q9UM47 whole entry, looked up): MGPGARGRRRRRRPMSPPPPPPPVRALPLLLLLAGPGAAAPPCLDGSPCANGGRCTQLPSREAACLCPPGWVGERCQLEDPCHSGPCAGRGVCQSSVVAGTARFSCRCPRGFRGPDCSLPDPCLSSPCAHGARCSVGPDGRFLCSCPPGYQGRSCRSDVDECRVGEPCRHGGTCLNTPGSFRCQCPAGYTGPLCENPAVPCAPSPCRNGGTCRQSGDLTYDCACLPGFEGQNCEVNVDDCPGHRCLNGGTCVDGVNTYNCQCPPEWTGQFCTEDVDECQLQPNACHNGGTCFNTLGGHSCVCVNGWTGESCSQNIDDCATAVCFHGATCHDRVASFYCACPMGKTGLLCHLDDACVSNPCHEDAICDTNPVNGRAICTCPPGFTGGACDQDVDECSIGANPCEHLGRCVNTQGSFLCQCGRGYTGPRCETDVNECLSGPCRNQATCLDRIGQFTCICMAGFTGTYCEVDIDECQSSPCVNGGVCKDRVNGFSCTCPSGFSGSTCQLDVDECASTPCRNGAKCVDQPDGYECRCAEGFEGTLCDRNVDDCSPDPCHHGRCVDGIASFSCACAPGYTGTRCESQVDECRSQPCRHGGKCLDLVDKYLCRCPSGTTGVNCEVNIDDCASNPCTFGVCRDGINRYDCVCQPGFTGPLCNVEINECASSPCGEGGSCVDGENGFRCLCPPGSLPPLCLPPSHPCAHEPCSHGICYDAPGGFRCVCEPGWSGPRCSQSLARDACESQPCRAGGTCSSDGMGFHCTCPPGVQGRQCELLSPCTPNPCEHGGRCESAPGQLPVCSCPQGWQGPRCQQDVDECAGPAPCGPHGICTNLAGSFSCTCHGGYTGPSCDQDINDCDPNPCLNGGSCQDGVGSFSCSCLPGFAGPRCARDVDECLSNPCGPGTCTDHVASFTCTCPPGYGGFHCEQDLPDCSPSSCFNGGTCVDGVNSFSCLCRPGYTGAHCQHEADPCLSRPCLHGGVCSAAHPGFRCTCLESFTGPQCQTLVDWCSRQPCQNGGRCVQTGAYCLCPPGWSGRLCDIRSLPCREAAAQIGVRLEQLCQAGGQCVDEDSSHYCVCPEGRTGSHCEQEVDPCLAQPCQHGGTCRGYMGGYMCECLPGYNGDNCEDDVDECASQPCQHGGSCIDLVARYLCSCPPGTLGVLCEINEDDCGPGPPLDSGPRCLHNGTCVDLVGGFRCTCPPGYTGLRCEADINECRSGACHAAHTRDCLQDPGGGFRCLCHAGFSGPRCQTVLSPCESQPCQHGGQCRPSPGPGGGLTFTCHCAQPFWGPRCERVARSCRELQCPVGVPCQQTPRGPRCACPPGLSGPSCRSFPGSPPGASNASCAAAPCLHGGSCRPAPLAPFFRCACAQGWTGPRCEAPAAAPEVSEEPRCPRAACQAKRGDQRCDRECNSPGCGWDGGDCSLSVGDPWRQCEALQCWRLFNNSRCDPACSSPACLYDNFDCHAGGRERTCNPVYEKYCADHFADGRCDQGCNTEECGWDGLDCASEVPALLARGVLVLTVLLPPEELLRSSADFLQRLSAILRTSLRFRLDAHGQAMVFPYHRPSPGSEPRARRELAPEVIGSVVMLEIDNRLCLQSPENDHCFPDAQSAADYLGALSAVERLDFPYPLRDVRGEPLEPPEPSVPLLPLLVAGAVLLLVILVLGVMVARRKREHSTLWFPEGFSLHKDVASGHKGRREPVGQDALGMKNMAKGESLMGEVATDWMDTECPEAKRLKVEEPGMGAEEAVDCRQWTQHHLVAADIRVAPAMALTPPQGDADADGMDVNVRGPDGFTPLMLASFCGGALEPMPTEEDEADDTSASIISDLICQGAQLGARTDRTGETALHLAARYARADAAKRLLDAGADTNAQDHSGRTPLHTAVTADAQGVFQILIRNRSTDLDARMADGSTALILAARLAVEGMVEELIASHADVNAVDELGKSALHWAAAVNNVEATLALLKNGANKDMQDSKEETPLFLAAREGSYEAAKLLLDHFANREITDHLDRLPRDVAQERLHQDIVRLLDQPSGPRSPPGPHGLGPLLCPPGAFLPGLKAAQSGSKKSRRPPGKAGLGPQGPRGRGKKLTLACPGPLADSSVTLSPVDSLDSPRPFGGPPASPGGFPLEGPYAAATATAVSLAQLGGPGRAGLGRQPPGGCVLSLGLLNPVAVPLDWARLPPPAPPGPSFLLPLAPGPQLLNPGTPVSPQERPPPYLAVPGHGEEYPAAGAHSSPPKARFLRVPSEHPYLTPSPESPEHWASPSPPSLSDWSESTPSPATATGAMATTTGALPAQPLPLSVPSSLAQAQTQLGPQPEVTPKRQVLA
Sequence of Neurogenic locus notch homolog protein 2 (Homo sapiens) (Q04721 whole entry, looked up, canonical isoform): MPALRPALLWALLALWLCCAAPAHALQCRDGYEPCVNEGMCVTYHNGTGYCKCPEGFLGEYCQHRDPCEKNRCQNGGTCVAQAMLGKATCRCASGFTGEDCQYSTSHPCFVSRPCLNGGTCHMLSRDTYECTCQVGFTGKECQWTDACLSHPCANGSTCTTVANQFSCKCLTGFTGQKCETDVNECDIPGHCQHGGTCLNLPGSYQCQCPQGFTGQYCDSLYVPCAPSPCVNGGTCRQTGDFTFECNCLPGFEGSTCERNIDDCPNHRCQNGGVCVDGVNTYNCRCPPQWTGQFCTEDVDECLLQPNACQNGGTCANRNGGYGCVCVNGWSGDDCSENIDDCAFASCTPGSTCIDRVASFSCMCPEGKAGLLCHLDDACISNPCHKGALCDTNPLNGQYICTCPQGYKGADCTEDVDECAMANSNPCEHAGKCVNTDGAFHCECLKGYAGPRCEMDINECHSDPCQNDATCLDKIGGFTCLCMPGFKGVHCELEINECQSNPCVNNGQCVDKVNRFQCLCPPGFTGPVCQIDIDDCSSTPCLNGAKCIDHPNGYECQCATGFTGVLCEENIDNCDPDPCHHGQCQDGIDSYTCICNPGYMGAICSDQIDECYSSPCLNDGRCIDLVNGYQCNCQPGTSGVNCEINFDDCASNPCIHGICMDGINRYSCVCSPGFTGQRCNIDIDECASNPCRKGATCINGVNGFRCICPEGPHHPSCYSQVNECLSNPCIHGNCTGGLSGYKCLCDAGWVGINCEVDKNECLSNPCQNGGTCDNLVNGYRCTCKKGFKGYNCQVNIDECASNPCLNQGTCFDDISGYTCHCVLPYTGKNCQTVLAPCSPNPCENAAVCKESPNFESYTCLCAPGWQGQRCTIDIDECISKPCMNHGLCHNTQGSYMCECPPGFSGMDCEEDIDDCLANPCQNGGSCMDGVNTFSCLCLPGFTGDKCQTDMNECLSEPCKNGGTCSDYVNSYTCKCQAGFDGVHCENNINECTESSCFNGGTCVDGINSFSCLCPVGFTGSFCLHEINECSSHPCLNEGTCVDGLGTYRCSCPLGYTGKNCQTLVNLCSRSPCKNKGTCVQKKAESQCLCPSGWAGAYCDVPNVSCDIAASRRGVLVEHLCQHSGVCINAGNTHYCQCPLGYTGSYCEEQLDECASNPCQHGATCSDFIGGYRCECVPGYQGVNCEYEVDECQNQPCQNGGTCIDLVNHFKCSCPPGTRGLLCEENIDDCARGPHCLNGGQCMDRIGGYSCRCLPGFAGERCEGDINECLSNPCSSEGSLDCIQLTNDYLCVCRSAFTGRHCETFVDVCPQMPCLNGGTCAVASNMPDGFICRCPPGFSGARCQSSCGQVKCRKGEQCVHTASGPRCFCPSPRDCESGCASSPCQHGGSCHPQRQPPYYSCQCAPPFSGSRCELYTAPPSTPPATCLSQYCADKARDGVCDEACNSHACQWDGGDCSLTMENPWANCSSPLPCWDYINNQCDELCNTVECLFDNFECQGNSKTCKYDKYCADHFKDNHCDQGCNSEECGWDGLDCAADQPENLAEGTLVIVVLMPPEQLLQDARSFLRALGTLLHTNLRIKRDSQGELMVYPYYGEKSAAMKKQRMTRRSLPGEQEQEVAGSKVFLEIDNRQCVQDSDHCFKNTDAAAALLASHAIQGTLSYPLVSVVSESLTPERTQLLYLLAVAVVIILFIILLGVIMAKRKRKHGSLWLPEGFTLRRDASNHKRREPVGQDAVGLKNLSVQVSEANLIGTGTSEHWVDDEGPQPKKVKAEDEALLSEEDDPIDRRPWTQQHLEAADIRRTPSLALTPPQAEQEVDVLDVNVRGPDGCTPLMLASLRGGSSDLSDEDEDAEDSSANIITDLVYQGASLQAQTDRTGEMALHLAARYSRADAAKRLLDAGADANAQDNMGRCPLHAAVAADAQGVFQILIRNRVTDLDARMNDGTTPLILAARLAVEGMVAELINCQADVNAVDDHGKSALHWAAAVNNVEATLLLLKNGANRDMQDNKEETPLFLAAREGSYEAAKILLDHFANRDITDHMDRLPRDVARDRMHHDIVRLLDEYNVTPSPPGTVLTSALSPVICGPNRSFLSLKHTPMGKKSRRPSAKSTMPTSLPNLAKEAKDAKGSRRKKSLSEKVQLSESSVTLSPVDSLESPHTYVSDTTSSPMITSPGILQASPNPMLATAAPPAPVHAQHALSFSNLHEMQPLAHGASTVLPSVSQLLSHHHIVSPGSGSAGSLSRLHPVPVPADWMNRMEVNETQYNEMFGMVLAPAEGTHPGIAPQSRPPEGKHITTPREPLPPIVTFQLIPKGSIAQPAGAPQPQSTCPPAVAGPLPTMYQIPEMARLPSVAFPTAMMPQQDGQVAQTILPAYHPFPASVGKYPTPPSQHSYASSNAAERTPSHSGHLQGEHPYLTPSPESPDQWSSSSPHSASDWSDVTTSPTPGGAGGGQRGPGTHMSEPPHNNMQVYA

`Cn1c(=O)n2n(c1=O)[C@H]1[C@H](O)[C@@H]3O[C@@H]3C(=NOCc3ccccc3)[C@H]1CC2`: the composite z-score in experiment [1] is -0.266; in experiment [2], 0.125; in [3], -0.085; in experiment [4], -0.0229; in experiment [5] it was 0.0633; in experiment [6], -0.257. Besides, the composite z-score in experiment [7] was 0.0977; in experiment [9], -0.0977; in experiment [10] it was -0.0088; in [11] it was 0.241; in experiment [15], 2.31; in [17], -0.185. The figures for the composite z-score in experiment [18], in experiment [19] and in experiment [20] were -0.173, 0.525 and -0.118, respectively. The z-score in [8] was -0.928 (inactive); in experiment [12] it was 0.409 (inactive); in [13], -0.41 (inactive); in experiment [14] it was -0.115 (inactive); in [16], 0.703 (inactive).
Regarding `CCCNC(=O)OC[C@H]1O[C@H](c2ccccc2)C=C[C@@H]1Oc1ccc(OC)cc1`, the composite z-score in experiment [1] was -0.428; in experiment [2], 0.273; in experiment [3] it was 0.0299; in experiment [4] it was 0.594; in experiment [5] it was 0.344; in experiment [6], -0.327. The composite z-score in [7] is -0.0407; in experiment [9], -0.246; in experiment [10], -0.0994; in [11], -0.0125; in experiment [15] it was 0.361; in [17] it was -0.0916. Besides, the composite z-score is -0.234 in experiment [18], -0.124 in experiment [19] and -0.146 in experiment [20]. For the same molecule, the z-score in [8] is -0.0983 (inactive); in experiment [12] it was -0.325 (inactive); in experiment [13], -0.423 (inactive); in experiment [14], 0.0199 (inactive); in [16] it was 0.806 (inactive).
For the molecule `CCOC(=O)[C@H](Cc1ccccc1)NC(=O)OC1CC(CCC2CC(CC)=NO2)OC2(CCCC(COC(=O)NCCC(C)C)O2)C1` (stereo not given in full), the composite z-score is -0.436 in experiment [1]; -0.235 in experiment [2]; -0.0692 in experiment [3]; 0.354 in experiment [4]; 0.165 in experiment [5]; 0.418 in [6]. Moreover, the composite z-score was 0.86 in experiment [7]; -0.0729 in [9]; -0.218 in experiment [10]; 1.19 in experiment [11]; 1.44 in experiment [15]; -0.147 in [17]. Moreover, the composite z-score in experiment [18] is 0.322; in experiment [19], -0.0258; in experiment [20], -0.0721. The z-score in experiment [8] is 0.309 (inactive); in experiment [12] it was -0.764 (inactive); in experiment [13], 0.595 (inactive); in experiment [14], 0.344 (inactive); in [16], 1.11 (inactive).
Turning to `COc1ccc(O[C@H]2C=C[C@@H](c3ccccc3)O[C@@H]2COC(=O)CCC(C)=NO[C@@H]2O[C@H](COC(C)=O)[C@@H](OC(C)=O)[C@H](OC(C)=O)[C@H]2OC(C)=O)cc1`, the composite z-score was -0.468 in experiment [1]; 0.135 in [2]; -0.152 in [3]; 0.608 in [4]; 0.424 in [5]; -0.0533 in [6]. In addition, the composite z-score is 0.929 in [7]; 0.247 in experiment [9]; -0.236 in [10]; 1.44 in [11]; 0.727 in [15]; -0.253 in [17]. Further, the results for the composite z-score in experiment [18], in [19] and in experiment [20] were 0.749, 1.1 and -0.0271, respectively. Further, the z-score in experiment [8] is 1.09 (inactive); in experiment [12], 1.2 (inactive); in [13], 1.03 (inactive); in [14] it was 0.865 (inactive); in [16], 0.271 (inactive).
Consider `COC(=O)CC=C[C@@H](C)[C@@H](C=NOC[C@H]1O[C@H](c2ccccc2)C=C[C@@H]1Oc1ccc(OC)cc1)OC`, for which the composite z-score was -0.309 in experiment [1]; -0.0766 in experiment [2]; -0.14 in [3]; 0.304 in experiment [4]; -0.639 in experiment [5]; -0.549 in experiment [6]. Also, the composite z-score in experiment [7] is -0.282; in experiment [9], -0.251; in [10], 0.0373; in [11] it was -0.356; in experiment [15], -0.072; in experiment [17], -0.258. Also, the composite z-score in [18] was 0.0133; in experiment [19] it was -1.13; in [20], -0.253. Further, the z-score in experiment [8] is 0.532 (inactive); in experiment [12] it was -0.337 (inactive); in [13] it was 0.427 (inactive); in experiment [14], 0.439 (inactive); in [16], -0.19 (inactive).
